Reference: PubChem BioAssay (NCI)
Compounds without any hit were thinned out: in the full panel of roughly 83,000, 20% have a hit.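 Growth was measured after 48 h exposure to one concentration of compound in 96-well plates. Values under 10 count as active.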 Calls of active or inactive are those of the source.

These molecules were tested on HL-60(TB) leukemia (assay: NCI-60 one-dose screen, 48 h (100 = growth as untreated, 0 = no growth, -100 = all killed)). Settings: 10 µM unless noted.

Compound | growth
COc1cccc(/C=C2\N=C(C)N(CCc3ccc(S(N)(=O)=O)cc3)C2=O)c1 | 89.4% (inactive)
Cc1ccc(NCC(=O)Cn2cc(COc3ccc(C=Nc4cnc5ccccc5c4)cc3)nn2)cc1 | 101% (inactive)
CCCCCCn1c(O)c(N=Nc2nc(-c3cc4ccccc4oc3=O)cs2)c2ccccc21 | 87.8% (inactive)
O=C(NO)c1ccc(CNC(=O)[C@H]2Cc3c([nH]c4ccccc34)[C@H](c3ccc(Cl)cc3)N2)cc1 | 4.62% (active)
O=C(NN1C(=O)/C(=C/C=C/c2ccc([N+](=O)[O-])o2)SC1=S)c1ccccc1O | -0.846% (active)
CCOC(=O)C1NN(c2ccc(S(N)(=O)=O)cc2)c2nc3nc(-c4cccs4)cc(-c4cccs4)c3c(=O)n21 (stereo not given) | 96.2% (inactive)
COc1ccc2[nH]c(O)c(N=NC(=O)Cn3c(-c4ccccc4)nc4cc(C)ccc43)c2c1 | -50.8% (active)
COc1ccc(NC(=O)[C@H](CO)NC(=O)OC(C)(C)C)cc1C(=O)Nc1cccc(C2CC(=O)c3c(cc(OC)c(OC)c3OC)O2)c1 (stereo not given in full) | 58.1% (inactive)
C=CC(=O)Nc1ccc(C(=O)/C=C/c2ccc(N(C)CCF)cc2)c(O)c1 | -32.2% (active)
COC(=O)CNC(=O)COc1c(OC)c(OC)cc2oc(-c3cccc(C(=O)Nc4ccc(Cl)cc4)c3)cc(=O)c12 | 101% (inactive)
CN(C)C(=O)c1cc(-c2ccc3ncnc(N4CCc5cc(F)c(Cl)cc54)c3c2)cnc1N | -73.8% (active)
O=C(O)CC1S/C(=N/N=C/c2nc3ccccc3s2)NC1=O (stereo not given) | 98.4% (inactive)
COc1cc(C2CC(c3cc(OC)c(OC)c(OC)c3)=NN2c2ccccc2)ccc1OCc1ccc(C)cc1 (stereo not given) | 101% (inactive)
Cc1ccc(C2CC(c3ccc(NC(=O)Nc4ccccc4)cc3)=NN2c2ccc(S(C)(=O)=O)cc2)cc1 (stereo not given) | 13.4% (inactive)
O=C(CSc1nnc(-c2ccc(-c3nc4ccc(Cl)cc4[nH]3)cc2)o1)Nc1ccc(Br)cc1 | 29.7% (inactive)
Cc1ccc(NCC(=O)Nn2c(COc3ccccc3)nc3ccccc3c2=O)cc1 | 93.9% (inactive)
Cc1ccc(C(SCCNCc2cc(N(C)C)ccn2)(c2ccccc2)c2ccccc2)cc1 | -40.9% (active)
O=C(NO)c1ccc(Cn2ccc3c(NCc4ccccc4)ncnc32)cc1 | -16% (active)
O=C(c1ccccc1)c1ccc2nc(-c3ccc(F)cc3)[nH]c2c1 | 36.1% (inactive)
CCOC(=O)/C=C/c1cccc2c1C(=O)NC(C)(c1cc3cc(Cl)ccc3oc1=O)N2 (stereo not given) | 2.37% (active)

Compound | growth
COc1cc(C=O)ccc1OC(=O)c1cc(-c2ccc(C)cc2)n(-c2ccc(S(C)(=O)=O)cc2)n1 | 83.4% (inactive)
O=C(Cc1ccc2c(c1)CN(C1CCC(=O)NC1=O)C2=O)NCCc1ccccc1 (stereo not given) | -19.2% (active)
COc1ccc(/C=C/C(=O)c2ccc(NC(=O)CN3C(=O)NC(C)(c4ccccc4)C3=O)cc2)cc1 (stereo not given) | 67.3% (inactive)
Nc1nc(Nc2ccc(Cl)cc2)n(Cc2cccc(Br)c2)n1 | -14.2% (active)
CC(=O)Nc1ccc(-n2cnc3cc(-c4ccc(NS(C)(=O)=O)cc4)ccc32)cc1 | 59.9% (inactive)
COc1ccc(-c2nc3ccc(-c4nnc(SCC(=O)Nc5ccc(/C(C)=N\O)cc5)o4)cc3[nH]2)cc1 | 77.6% (inactive)
COc1cc2oc(-c3cccc(C(=O)Nc4ccc(Cl)cc4)c3)cc(=O)c2c(OCCNC(=O)[C@@H](N)CO)c1OC | -29.2% (active)
Fc1ccc(F)c(CNc2nc(SCCN3CCOCC3)nc3c2cnn3CC(Cl)c2ccc(Br)cc2)c1 (stereo not given) | -12.3% (active)
COc1cccc(-c2c(C#N)c(-c3ccc(Cl)cc3)nc3n[nH]c(-c4ccc(Cl)cc4)c23)c1 | 7.69% (active)
Clc1ccc(CNc2nc(SCCN3CCOCC3)nc3c2cnn3CC(Cl)c2ccc(Br)cc2)cc1 (stereo not given) | -9.78% (active)
FC(F)(F)c1cc2c(Cl)ncnc2n1CCC1CCOCC1 | -59.6% (active)
COc1cc2c3c(n(CCCNC(C)C)c(=O)c2cc1OC)-c1nc2c(cc1C3=O)OCO2 | 71.6% (inactive)
Cc1cccc2cc(-c3cc(-c4ccccc4)nc(=O)[nH]3)c(Cl)nc12 | 55.3% (inactive)
CC1=C(C(=O)OCc2ccccc2)C(c2ccc(N(C)C)cc2)n2c(nc3ccccc32)N1 (stereo not given) | 73.7% (inactive)
CCC(=O)c1cc(C(=O)OC)c2ccc3c4ccccc4ccc3n12 | 103% (inactive)
Brc1ccc(N/N=C/c2c[nH]c3ccc(Br)cc23)nc1 | -17.2% (active)
COC(=O)/C=C/c1cccc2c1C(=O)NC(C)(c1cc3cc4ccccc4cc3oc1=O)N2 (stereo not given) | 54.7% (inactive)
O=C(NN1C(=O)/C(=C/C=C/c2ccc([N+](=O)[O-])o2)SC1=S)c1ccc(O)cc1 | -41.8% (active)
COc1ccc2[nH]c(=O)c(CSc3cccc(N)c3)cc2c1 | 51.3% (inactive)
CCCn1c(NC(=O)c2cccc(C(N)=O)c2)nc2ccc(CN3CCCCC3)cc21 | 72.9% (inactive)
